Reference: PubChem BioAssay (NCATS)
Values joined by “and” are separate entries in the source; they are usually repeats but may differ in a detail not shown here. Equal values may be shown once. Results filed as inconclusive are left out. Active and inactive are the calls of the source. Unless noted, calls follow the shape of the dose curve; as a rule, active = well fitted curve in the direction sought with a large enough effect; inconclusive = small, poorly fitted or top-dose-only effect, or another doubt; inactive = no such curve, though single readings can be large; an effect the other way counts as inactive or inconclusive.

Assays:
[1] = target: Tyrosine-protein kinase Yes (Homo sapiens) (UniProt P07947); experiment: qHTS for small molecule inhibitors of Yes1 kinase: Primary Screen (AID 686947);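 also: plate controls were DMSO with enzyme for no effect and no-enzyme DMSO wells for full effect; nearly all actives have a fitted effect of over 60% in size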
Chain of Tyrosine-protein kinase Yes (Homo sapiens) (P07947 whole entry, looked up): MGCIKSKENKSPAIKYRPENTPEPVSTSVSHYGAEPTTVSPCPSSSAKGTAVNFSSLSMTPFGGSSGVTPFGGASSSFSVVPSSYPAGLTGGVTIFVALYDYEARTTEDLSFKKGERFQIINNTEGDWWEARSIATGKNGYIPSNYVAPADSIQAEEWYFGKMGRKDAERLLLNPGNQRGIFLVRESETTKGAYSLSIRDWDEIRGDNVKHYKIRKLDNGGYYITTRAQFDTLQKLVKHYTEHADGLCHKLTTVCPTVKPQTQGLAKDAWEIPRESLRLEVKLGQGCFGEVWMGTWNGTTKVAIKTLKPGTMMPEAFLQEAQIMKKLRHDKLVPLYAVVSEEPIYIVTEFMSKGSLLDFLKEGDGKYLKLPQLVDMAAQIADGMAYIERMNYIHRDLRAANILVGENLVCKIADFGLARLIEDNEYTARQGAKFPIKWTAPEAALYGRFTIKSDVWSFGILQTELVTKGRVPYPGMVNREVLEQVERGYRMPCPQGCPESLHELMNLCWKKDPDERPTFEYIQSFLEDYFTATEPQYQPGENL
Method in brief: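 In this qHTS format, inhibition is expressed relative to DMSO controls with enzyme (maximum) and without enzyme (minimum). The 60 min room-temperature reaction uses 0.1 mM ATP, with ADP detected by luminescence.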

[2] = qHTS for small molecule inhibitors of Yes1 kinase: Counter Assay (AID 686950);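 also: no kinase present so only ADP-Glo detection of a fixed ADP amount is tested; luminescence from ADP-Glo reporting ADP in a fixed ATP and ADP mixture; 0% = DMSO wells with ATP plus ADP and -100% = ATP-only wells without ADP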
Method in brief: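 Measuring interference with ADP-Glo, the assay ran 60 min at room temperature on an ATP/ADP mix lacking enzyme. Values were normalized to ATP-plus-ADP (maximum) and ATP-only (minimum) DMSO controls.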

[3] = target: Arylsulfatase A (Homo sapiens) (UniProt P15289); experiment: qHTS screen for enhancers of Arylsulfatase A (ASA1): LOPAC Validation Assay (AID 720538); also: 0% is about no effect
Chain of Arylsulfatase A (Homo sapiens) (P15289 whole entry, looked up): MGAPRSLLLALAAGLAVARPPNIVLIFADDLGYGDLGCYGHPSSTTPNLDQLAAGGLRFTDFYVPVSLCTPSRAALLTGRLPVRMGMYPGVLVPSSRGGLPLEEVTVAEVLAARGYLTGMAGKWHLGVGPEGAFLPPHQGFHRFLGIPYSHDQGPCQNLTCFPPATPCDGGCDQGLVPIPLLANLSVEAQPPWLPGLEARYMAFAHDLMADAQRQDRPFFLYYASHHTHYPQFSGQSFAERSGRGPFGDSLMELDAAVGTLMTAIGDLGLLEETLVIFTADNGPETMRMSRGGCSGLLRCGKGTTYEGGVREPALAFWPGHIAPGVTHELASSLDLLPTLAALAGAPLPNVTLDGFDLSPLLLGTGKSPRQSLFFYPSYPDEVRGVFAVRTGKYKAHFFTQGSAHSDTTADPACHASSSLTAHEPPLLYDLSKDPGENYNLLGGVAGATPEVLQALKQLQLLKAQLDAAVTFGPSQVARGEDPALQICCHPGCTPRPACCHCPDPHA
Method in brief: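 SV40-transformed fibroblasts from an MLD patient (ASA-I179S) were treated with compound for 48 h at 37 C. They were then lysed with 0.5 mM pNCS substrate (final) for 14 h at room temperature and stopped with NaOH; signal read by fluorescence (Ex 525/Em 598 nm), with increase denoting enhanced activity.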

[4] = qHTS for compounds that reverse cellular toxicity of Amyloid beta (A-beta) peptide in yeast: LOPAC Validation Assay (AID 720559);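 also: plate controls were DMSO for no effect and equimolar ferric chloride plus clioquinol rescue for full effect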
Method in brief: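 Yeast expressing toxic A-beta grown with pinned compounds at 30 C for 48 hr. Growth measured as absorbance at 600 nm; data normalized to DMSO and to an equimolar FeCl3/clioquinol mixture as positive control.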

[5] = qHTS for Activators of Parkin Expression: LOPAC Validation Assay (NLuc Reporter) (AID 720572;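 also: 0% = DMSO and 100% = positive control compound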)
Method in brief: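 Cells harboring the Parkin-promoter coincidence reporter were treated for 24 h at seven concentrations. NLuc output was measured sequentially after the FLuc channel and scaled between DMSO and positive control values.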

[6] = qHTS for Activators of Parkin Expression: LOPAC Validation Assay (FLuc Reporter) (AID 720573;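 also: 0% = DMSO and 100% = positive control compounds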)
Method in brief: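 Neuronal cell line stably expressing FLuc/NLuc coincidence reporter under the Parkin promoter, 1,500 cells/well, dosed 24 h after seeding in 7-point series for 24 h at 37 C. FLuc luminescence read; normalized to DMSO and positive control (100%).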

[7] = target: T1, Hexokinase-4 (Homo sapiens) + Glucokinase regulatory protein (Homo sapiens) (UniProt P35557+Q14397); experiment: qHTS assay for inhibitors of recombinant human GCK-GKRP interaction: Diaphorase-coupled assay (AID 743205)
T1 sequence (P35557 whole entry, looked up): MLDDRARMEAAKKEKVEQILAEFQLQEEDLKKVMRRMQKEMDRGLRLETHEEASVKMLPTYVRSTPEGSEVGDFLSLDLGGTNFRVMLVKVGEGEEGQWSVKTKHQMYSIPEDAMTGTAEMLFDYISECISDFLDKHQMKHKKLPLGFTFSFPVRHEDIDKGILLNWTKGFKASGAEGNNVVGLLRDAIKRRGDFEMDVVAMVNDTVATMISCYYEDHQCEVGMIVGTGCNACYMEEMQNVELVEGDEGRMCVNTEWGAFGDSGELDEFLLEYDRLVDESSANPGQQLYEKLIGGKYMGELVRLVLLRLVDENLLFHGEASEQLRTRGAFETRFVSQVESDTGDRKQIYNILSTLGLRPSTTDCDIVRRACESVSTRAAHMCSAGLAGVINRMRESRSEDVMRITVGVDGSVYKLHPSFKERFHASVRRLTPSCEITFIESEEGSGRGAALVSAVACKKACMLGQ
T1 sequence (Q14397 whole entry, looked up): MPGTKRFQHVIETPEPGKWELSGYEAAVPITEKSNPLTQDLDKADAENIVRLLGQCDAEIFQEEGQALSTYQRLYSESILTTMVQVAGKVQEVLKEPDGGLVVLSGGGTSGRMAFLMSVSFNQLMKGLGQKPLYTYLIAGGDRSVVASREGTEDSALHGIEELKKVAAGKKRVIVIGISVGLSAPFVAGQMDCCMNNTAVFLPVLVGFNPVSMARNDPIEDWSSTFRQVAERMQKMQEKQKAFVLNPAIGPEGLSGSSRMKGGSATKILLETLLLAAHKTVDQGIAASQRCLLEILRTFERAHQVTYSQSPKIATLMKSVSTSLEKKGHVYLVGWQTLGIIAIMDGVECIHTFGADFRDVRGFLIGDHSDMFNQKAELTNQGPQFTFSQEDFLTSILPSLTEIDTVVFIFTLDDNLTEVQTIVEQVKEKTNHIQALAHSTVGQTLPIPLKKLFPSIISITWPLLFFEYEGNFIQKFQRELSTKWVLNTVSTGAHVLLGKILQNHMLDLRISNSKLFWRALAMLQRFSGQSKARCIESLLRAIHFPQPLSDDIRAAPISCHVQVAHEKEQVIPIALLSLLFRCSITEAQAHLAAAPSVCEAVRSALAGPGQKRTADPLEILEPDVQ
Method in brief: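 Compounds pre-incubated 20 min with substrate, then 10 nM GST-GCK with 10 nM FLAG-GKRP added. GCK activity coupled via G6PDH and diaphorase to resorufin (5 mM glucose, 0.4 mM ATP, 0.15 mM NADP+, pH 7.6), read kinetically over 30 minutes at Ex 525/Em 590 nm.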

[8] = target: T1, Hexokinase-4 (Homo sapiens) + Glucokinase regulatory protein (Homo sapiens); experiment: qHTS assay for inhibitors of recombinant human GCK-GKRP interaction: ADP-Glo assay (AID 743206);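 also: plate controls were DMSO plus enzyme for no effect and no enzyme for full effect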
Method in brief: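 Pin-transferred compounds meet a 15 nM GST-GCK/15 nM FLAG-GKRP/2 uM S6P mix (dispense concentrations). ATP is then added to 0.4 mM final with 5 mM glucose, and the reaction runs 60 min at room temperature. ADP is quantified luminescently.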

[9] = target: T1, Hexokinase-4 (Homo sapiens) + Glucokinase regulatory protein (Homo sapiens); experiment: qHTS assay for inhibitors of recombinant human GCK-GKRP interaction: HTRF assay (AID 743207);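 also: 0% = DMSO with GCK present and -100% = DMSO wells lacking GCK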
Method in brief: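 HTRF binding of 5 nM GST-GCK and 5 nM FLAG-GKRP with 2 uM S6P in pH 7.1 Hepes buffer (MgCl2, KCl, DTT, Tween 20, BSA). Anti-FLAG XL665 and anti-GST donor added, 60 min at room temperature; 665/615 nm read, normalized to with- and without-GCK controls.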

[10] = qHTS Assay for Identifying Gametocytocidal Compounds (AID 743244); also: potency is read from the fitted curve at half-maximal effect;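 as to max response: % is scaled to controls: 0 for no effect and ±100 for the full control effect; actives lower the fluorescent signal which means gametocytes are killed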; settings: P. falciparum 3D7 stage III-V gametocytes, alamarBlue, 72 h; max response: stronger effect = lower value
Method in brief: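 P. falciparum 3D7 stage III–V gametocytes (20,000 cells/well) were exposed to compounds for 72 h at 37 °C, 5% CO2. AlamarBlue was then added for 24 h; decreased resorufin fluorescence (Ex 525/Em 598 nm) indicated loss of viability.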

[11] = qHTS profiling for inhibitors of Plasmodium falciparum (3D7) proliferation (AID 743322; call rule not given here;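 also: infected erythrocytes exposed to compound for 72 h before lysis; 100% = DMSO vehicle wells and 0% = 0.29 µM artemisinin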); settings: P. falciparum 3D7 proliferation; at 28.7 µM (top of the series)
Method in brief: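 Parasite DNA was quantified by SYBR Green I fluorescence (ex 485, em 535 nm) after overnight lysis in saponin/Triton buffer at room temperature. Cultures at 0.3% parasitemia and 2.5% hematocrit were first exposed to compound for 72 h at 37 C; signals were normalised to artemisinin (0.29 uM) and vehicle wells.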

[12] = qHTS profiling for inhibitors of Plasmodium falciparum (DD2) proliferation (AID 743323; call rule not given here); settings: lower = more inhibition; at 28.7 µM (top of the series)
Method in brief: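 SYBR Green fluorescence (ex 485, em 535 nm) of lysed cultures gives parasite DNA content; wells normalized to artemisinin (0.29 uM) and DMSO controls. Infected red cells: 0.3% parasitemia, 2.5% hematocrit, 72 h, 37 C.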

[13] = qHTS profiling for inhibitors of Plasmodium falciparum (HB3) proliferation (AID 743324); settings: Plasmodium falciparum HB3 blood-stage proliferation; at 28.7 µM (top of the series);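 also: 100% = DMSO vehicle wells and 0% = artemisinin-treated control wells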
Method in brief: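 SYBR Green fluorescence (485 ex/535 em) of lysed cultures, incubated overnight at room temperature in the dark, quantifies parasite DNA. Infected erythrocytes at 0.3% parasitemia and 2.5% hematocrit were exposed 72 h; values normalized to DMSO and 0.29 uM artemisinin controls.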

[14] = target: Peroxisome proliferator-activated receptor alpha (Homo sapiens) (UniProt Q07869); experiment: qHTS assay for small molecule agonists of the peroxisome proliferator-activated receptor alpha (PPARalpha) signaling pathway (AID 651778); settings: PathHunter PPARalpha complementation, chemiluminescence, 6 h; max response: stronger effect = higher value; also: potency is read from the fitted curve at half-maximal effect; as to max response: % of control where 0% means no effect
Chain of Peroxisome proliferator-activated receptor alpha (Homo sapiens) (Q07869 whole entry, looked up): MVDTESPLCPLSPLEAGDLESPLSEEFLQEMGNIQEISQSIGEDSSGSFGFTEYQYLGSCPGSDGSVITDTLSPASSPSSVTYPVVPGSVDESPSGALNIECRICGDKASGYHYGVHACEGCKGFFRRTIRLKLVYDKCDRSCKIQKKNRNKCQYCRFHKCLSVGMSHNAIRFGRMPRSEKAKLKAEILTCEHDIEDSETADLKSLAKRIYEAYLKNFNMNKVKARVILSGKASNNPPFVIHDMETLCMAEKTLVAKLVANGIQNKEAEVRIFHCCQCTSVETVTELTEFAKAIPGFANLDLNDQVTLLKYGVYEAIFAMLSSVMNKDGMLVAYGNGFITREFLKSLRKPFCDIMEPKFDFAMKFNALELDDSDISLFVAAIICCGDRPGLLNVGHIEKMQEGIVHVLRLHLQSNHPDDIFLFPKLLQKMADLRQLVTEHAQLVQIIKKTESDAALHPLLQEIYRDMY
Method in brief: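 Cells plated at 2,000/well and held overnight at 37 C, 5% CO2, then compound added by pin tool for 6 hr; after PathHunter detection reagent and 60 min at room temperature, chemiluminescence from enzyme complementation was read.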

[15] = target: Nuclear receptor ROR-gamma (Homo sapiens) (UniProt P51449); experiment: qHTS assay for small molecule antagonists of the retinoid-related orphan receptor gamma (ROR-gamma) signaling pathway (AID 651802); also: potency is read from the fitted curve at half-maximal effect; nearly all actives have a fitted effect of over 60% in size
Chain of Nuclear receptor ROR-gamma (Homo sapiens) (P51449 whole entry, looked up): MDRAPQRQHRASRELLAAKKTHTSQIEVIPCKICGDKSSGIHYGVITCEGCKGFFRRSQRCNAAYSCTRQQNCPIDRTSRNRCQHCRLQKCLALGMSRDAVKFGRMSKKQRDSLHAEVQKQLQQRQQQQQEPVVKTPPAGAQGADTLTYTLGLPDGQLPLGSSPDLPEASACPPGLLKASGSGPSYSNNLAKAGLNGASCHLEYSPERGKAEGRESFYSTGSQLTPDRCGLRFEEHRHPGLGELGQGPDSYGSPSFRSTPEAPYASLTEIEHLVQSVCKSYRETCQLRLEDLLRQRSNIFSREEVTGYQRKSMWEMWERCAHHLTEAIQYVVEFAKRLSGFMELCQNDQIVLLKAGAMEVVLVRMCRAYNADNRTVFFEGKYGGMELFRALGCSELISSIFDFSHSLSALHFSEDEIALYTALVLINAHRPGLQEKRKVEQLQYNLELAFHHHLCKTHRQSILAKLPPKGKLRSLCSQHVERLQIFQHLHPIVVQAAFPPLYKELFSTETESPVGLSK
Method in brief: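 Luciferase read-out: ONE-Glo luminescence after 30 min at room temperature, following 16hr doxycycline induction at 37C, 5% CO2 of CHO cells with TET-inducible ROR and RORE-LUC reporter; decreased luminescence = reduced reporter activity.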

[16] = qHTS assay for small molecule agonists of the antioxidant response element (ARE) signaling pathway measured by Nrf2-dependant transcriptional activity (AID 720636; active = well fitted curve in the direction sought with a large enough effect in the repeat runs; an effect the other way counts as inactive or inconclusive; also: potency is read from the fitted curve at half-maximal effect)
Method in brief: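 HepG2 ARE-luc reporter line, 1% dialyzed FBS; 6 hr attachment at 37 C, compound pinned in, 16 hr at 37 C/5% CO2; ONE-Glo, 30 min RT, luminescence read.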

[17] = qHTS assay for small molecule antagonists of the retinoid-related orphan receptor gamma (ROR-gamma) signaling pathway - cell viability counter screen (AID 720652; active = well fitted curve in the direction sought with a large enough effect in the repeat runs; an effect the other way counts as inactive or inconclusive;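 also: compound exposure lasted 16 hr before ATP read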; also: potency is read from the fitted curve at half-maximal effect)
Method in brief: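 CHO RORE-LUC/TET-ROR line, 1,000 cells/well, 37 C 5% CO2 5 hr; cpd or DMSO + doxycycline induction, 16 hr. CellTiter-Glo, 30 min RT, luminescence = ATP content.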

[18] = qHTS assay for small molecule agonists of the antioxidant response element (ARE) signaling pathway measured by Nrf2-dependant transcriptional activity - cell viability counter screen (AID 720653; active = well fitted curve in the direction sought with a large enough effect in the repeat runs; an effect the other way counts as inactive or inconclusive; also: % is scaled to controls: 0 for no effect and ±100 for the full control effect); settings: ARE-bla HepG2 viability, CellTiter-Glo ATP luminescence, 16 h; stronger effect = lower value
Method in brief: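 ARE-bla HepG2 cells (2,000/well) rested 5 hrs at 37C/5% CO2, then exposed to compounds in DMSO for 16 hrs. Viability was read in the same wells as intracellular ATP by luminescence, 30 min at room temperature after reagent addition.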

[19] = qHTS assay for cell viability of HEK293 cells (AID 743288); settings: ATP luminescence (CellTiter-Glo), 18 h; max response: stronger effect = lower value; also: nearly all actives have a fitted effect of over 50% in size; also: potency is read from the fitted curve at half-maximal effect; as to max response: % is scaled to controls: 0 for no effect and ±100 for the full control effect
Method in brief: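 Steps: plate 2,000 parental HEK293 cells per well; incubate ≥5 h, 37 C; add compounds in DMSO; incubate 18 h, 37 C; add CellTiter-Glo; wait 30 min at room temperature; read luminescence.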

[20] = qHTS assay for cell viability of the p53RE-bla HCT-116 cell line (AID 743292); also: % is scaled to controls: 0 for no effect and ±100 for the full control effect; nearly all actives have a fitted effect of over 55% in size
Method in brief: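 Luminescent ATP quantitation (CellTiter-Glo) served as the viability read-out; reagent was added after 16 h compound exposure at 37 C and read after 30 min at room temperature. Cells: p53RE-bla HCT-116, 4,000 per well.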

O=C(O)c1nn(Cc2ccc(Cl)cc2Cl)c2ccccc12
104%: remaining proliferation (% of control), lower = more inhibition [13]
inactive: outcome [1] | outcome [2] | Potency [3] | outcome [4] | Potency [5] | outcome [6] | outcome [7] | outcome [8] | outcome [9] | max response [10] -7.97% and 31%
86.6%: remaining parasite growth % (stronger effect = lower value) [11]
60.1%: activity, percent of control [12]

C[C@@H]1C[C@@H]([C@H](O)CC2CC(=O)NC(=O)C2)C(=O)[C@@H](C)C1
inactive: max response [14] -1.34% and -7.61% and -0.958% | Potency [16] | Potency [17] | max response [18] 15.1% and 0.954% and 3.58% | outcome [20]
0.342%: activity, percent of control [12]
active: Potency [15] 150 nM and 237 nM | Potency [10] 2.82 µM | Potency [19] 0.126 µM
-0.0842%: remaining parasite growth % (stronger effect = lower value) [11]

CCCCCCCCCCCCCCCC[n+]1ccccc1
inactive: Potency [16]
active: Potency [15] 1.19 µM | Potency [10] 7.08 µM

Oc1c(Br)cc(Br)cc1Br
inactive: Potency [16] | Potency [17] | max response [18] -5.17% and -2.6% | max response [10] -0.35% | max response [19] -15.1% and -2.12% | outcome [20]
active: Potency [14] 39.8 µM and 35.5 µM

COP(=O)(OC)C(O)C(Cl)(Cl)Cl (stereo unspecified)
inactive: max response [14] -2.06% | max response [18] -9.64% | max response [19] -19.1% | outcome [20]

O=c1n(Cl)c(=O)n(Cl)c(=O)n1Cl
inactive: max response [14] -0.0703% | Potency [16] | max response [18] -3.02% | max response [10] -4.5% | max response [19] 2.76% | outcome [20]

CN(C)C(=S)SSC(=S)N(C)C
active: Potency [15] 5.31 µM | Potency [16] 42.2 µM | Potency [17] 33.5 µM | Potency [10] 0.0662 µM | Potency [19] 44.7 µM
inactive: max response [14] -9.79% and -7.98% | max response [18] -25.3% | outcome [20]
